Mcl1-Noxa inh – Mcl-1/Noxa binding inhibitors, primary screen, biochemical, TR-FRET, 1536-well. TR-FRET Mcl-1/Noxa peptide binding, 2 h. inhibition, % at 21.7 µM. 1.5% of 220,000 active;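 active = compounds that cut the protein-peptide binding signal by more than 50% relative to plate controls in a single-dose test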;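 note: His-tagged Mcl-1 with rhodamine Noxa BH3 peptide and terbium anti-His antibody; 0% = Mcl-1 plus Noxa peptide wells and 100% = peptide-only wells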
Target sequence (Q07820 whole entry, looked up): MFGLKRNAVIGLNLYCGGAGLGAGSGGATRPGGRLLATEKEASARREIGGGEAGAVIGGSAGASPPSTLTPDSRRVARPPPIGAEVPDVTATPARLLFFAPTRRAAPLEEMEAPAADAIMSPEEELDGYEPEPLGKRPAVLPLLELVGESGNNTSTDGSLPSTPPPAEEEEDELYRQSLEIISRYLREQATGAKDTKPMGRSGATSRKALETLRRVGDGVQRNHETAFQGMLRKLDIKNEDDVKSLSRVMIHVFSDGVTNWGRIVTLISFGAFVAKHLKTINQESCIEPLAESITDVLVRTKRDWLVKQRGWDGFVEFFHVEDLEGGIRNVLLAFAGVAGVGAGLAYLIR
Bim-Mcl-1 – inhibitors of Bim peptide binding to Mcl-1, primary screen, biochemical, bead-based flow cytometry, multiplex. Induced myeloid leukemia cell differentiation protein Mcl-1 (Homo sapiens), Q07820. Bim peptide-Mcl-1 binding. inhibition, % at 10 µM. 0.1% of 190,000 active. AID 1009, 2008; in the data active = inhibition above about 40%;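 note: 0% = no compound tracer wells and 100% = peptide blocker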
MCL1 BIM primary – inhibitors of MCL1 binding to BIM-BH3, primary screen, biochemical, fluorescence polarization | inhibition, % at 10.9 µM | Induced myeloid leukemia cell differentiation protein Mcl-1 (Homo sapiens), Q07820 | 0.68% of 320,000 active | GST-MCL1 / FITC-Bim-BH3 fluorescence polarization;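 active = inhibition above the mean inhibition of all tested compounds plus 3 SD, set per campaign, cut at about 40% in these data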;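 note: 0% = DMSO wells and 100% = unlabeled Bim-BH3 peptide control; higher means more loss of mP so more displacement of Bim peptide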
BCLXL inh – inhibitors of human Bcl-xL, primary screen, biochemical, fluorescence polarization, HTS | inhibition, % at 10.9 µM | 0.7% of 320,000 active | Bcl-2-like protein 1 (Homo sapiens), Q07817 | GST-Bcl-xL / FITC-Bim BH3 peptide fluorescence polarization;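 active = inhibition above the mean of all tested compounds plus 3 SD, cutoff set per campaign, cut at about 30% in these data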;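 note: 0% = DMSO wells and 100% = unlabeled Bim-BH3 peptide competitor; inhibitors lower millipolarization by displacing the labeled peptide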
Target sequence (Q07817 whole entry, looked up): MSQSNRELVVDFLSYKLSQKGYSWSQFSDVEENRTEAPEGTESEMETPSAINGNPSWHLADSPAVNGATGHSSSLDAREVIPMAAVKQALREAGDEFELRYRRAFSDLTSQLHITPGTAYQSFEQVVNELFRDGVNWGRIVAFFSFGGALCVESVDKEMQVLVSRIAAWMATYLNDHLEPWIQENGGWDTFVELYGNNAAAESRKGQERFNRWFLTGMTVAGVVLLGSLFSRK
GLD-1 RNA inh – GLD-1/TGE RNA complex disruptors, primary screen, biochemical, fluorescence polarization. Female germline-specific tumor suppressor gld-1 (Caenorhabditis elegans), Q17339. purified GLD-1 + fluorescein TGE RNA. inhibition, % at 5.96 µM. 0.44% of 320,000 active. AID 2280, 2010;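 active = percent inhibition above a per-plate cutoff, the plate mean of test compounds plus 3 SD, cut at about 30% in these data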;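 note: 0% = DMSO wells with GLD-1 and probe and 100% = wells lacking GLD-1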
Mcl1 Bid PPI – Mcl-1/Bid binding inhibitors, primary screen, biochemical, TR-FRET, 1536-well; 0.97% of 220,000 active; inhibition, % at 21.7 µM; Induced myeloid leukemia cell differentiation protein Mcl-1 (Homo sapiens), Q07820; TR-FRET Mcl-1/Bid-Dy647 peptide binding;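 active = compounds that cut the binding signal by more than half at the single screening dose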;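 note: His-tagged Mcl-1 with europium anti-His antibody binding Bid BH3 peptide; 0% = Mcl-1 plus peptide wells and 100% = peptide-only wells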
An asterisk follows results filed as active. Sampled rows, rich in hits. Any-hit rate of the full collection: about 2.3%.

Results for C=CCn1c(SCC(=O)c2ccc(O)c(O)c2)nnc1-c1cccc(Cl)c1 ?
MCL1 BIM primary: 18.4; BCLXL inh: 4.3; GLD-1 RNA inh: -6.8

How did O=C1CCCC2=C1C(c1ccccc1)C1C(=O)c3ccccc3C1=N2 (centres undefined) do in these assays?
Mcl1-Noxa inh: 58.3*; Bim-Mcl-1: 0.0; MCL1 BIM primary: 8.5; BCLXL inh: 4.3; GLD-1 RNA inh: -2.1; Mcl1 Bid PPI: -68.0

How did COc1ccc(C2C3=C(CCCC3=O)N(CC(=O)O)C3=C2C(=O)CCC3)cc1Cl do in these assays?
MCL1 BIM primary: 29.8; BCLXL inh: 14.9; GLD-1 RNA inh: -0.7

What do the screens show for `CCOc1ccc(/C=C/C(=O)N(CC)CC(=O)Nc2ccc3c(c2)OCCO3)cc1OCC`?
MCL1 BIM primary: 3.1; BCLXL inh: 5.3; GLD-1 RNA inh: -1.8

Results for CCN(c1ccccc1)S(=O)(=O)c1ccc(N2CCN(c3ccccc3O)CC2)nc1 ?
MCL1 BIM primary: 9.0; BCLXL inh: 0.2; GLD-1 RNA inh: 2.6

How did COc1ccc(Cl)cc1NC(=O)CN(C)C(=O)c1sccc1-c1ccccc1 do in these assays?
MCL1 BIM primary: 6.2; BCLXL inh: 7.9; GLD-1 RNA inh: 7.6

How did CC(=O)Nc1ccc(/C=C2/Sc3ccccc3C2=O)cc1 do in these assays?
Mcl1-Noxa inh: 72.1*; Bim-Mcl-1: 0.0; MCL1 BIM primary: -0.5; BCLXL inh: -2.9; GLD-1 RNA inh: -16.8; Mcl1 Bid PPI: -28.1

What do the screens show for `Cc1ccc(NC(=O)CSc2nc3ncc(Cl)cc3[nH]2)c(C)c1`?
MCL1 BIM primary: -5.2; BCLXL inh: 0.4; GLD-1 RNA inh: 0.9

Results for CCCn1c(SCC(=O)Nc2ccccc2OC)nnc1-c1ccco1 ?
MCL1 BIM primary: -3.2; BCLXL inh: -0.5; GLD-1 RNA inh: -1.3

What do the screens show for `CCOc1ccc(CN2CCN(S(=O)(=O)c3ccc(NC(C)=O)cc3)CC2)cc1OC`?
Mcl1-Noxa inh: 4.6; Bim-Mcl-1: -3.0; MCL1 BIM primary: 7.8; BCLXL inh: 1.1; GLD-1 RNA inh: -3.8; Mcl1 Bid PPI: 51.7*

Results for O=C1CCc2cc(S(=O)(=O)NCCCC(=O)N3CCN(Cc4ccc5c(c4)OCO5)CC3)ccc2N1 ?
Mcl1-Noxa inh: 2.7; Bim-Mcl-1: 40.0*; MCL1 BIM primary: -0.6; BCLXL inh: 4.4; GLD-1 RNA inh: -9.2; Mcl1 Bid PPI: -55.1

What do the screens show for `Cn1c(=O)c(NC2CCCCC2)c2c3c(cccc31)C(=O)c1ccccc1-2`?
Mcl1-Noxa inh: -27.7; Bim-Mcl-1: 3.0; Mcl1 Bid PPI: -8.6

What do the screens show for `CCOC(=O)N1CCN(C(=O)COC(=O)c2ccccc2NCCO)CC1`?
MCL1 BIM primary: -3.5; BCLXL inh: -6.8; GLD-1 RNA inh: -1.0

Results for COc1ccc(C(=O)N/N=C/c2ccc(OC(=O)c3cccc4ccccc34)c([N+](=O)[O-])c2)cc1 ?
Mcl1-Noxa inh: 50.9*; Bim-Mcl-1: -8.0; MCL1 BIM primary: 13.4; BCLXL inh: 1.0; GLD-1 RNA inh: 4.3; Mcl1 Bid PPI: 10.0

How did Cc1ccc(N2CCN(S(=O)(=O)c3ccc4oc(=O)ccc4c3)CC2)c(C)c1 do in these assays?
MCL1 BIM primary: 8.3; BCLXL inh: 6.0; GLD-1 RNA inh: 15.6

Results for COc1cccc(-c2nc(CS(=O)(=O)CC(=O)N3CCOCC3)c(C)o2)c1 ?
MCL1 BIM primary: -1.7; BCLXL inh: -2.4; GLD-1 RNA inh: 2.2

Results for COc1cc(/C=N/NC(=O)CSc2cc(C)c(Br)cc2C)ccc1O ?
Mcl1-Noxa inh: 22.1; Bim-Mcl-1: 2.0; MCL1 BIM primary: 6.4; BCLXL inh: 5.8; GLD-1 RNA inh: -0.1; Mcl1 Bid PPI: -17.8

Results for CCCCn1c(O)c(N=NC(=O)c2ccccc2NS(=O)(=O)c2cccs2)c2ccccc21 ?
Mcl1-Noxa inh: 8.2; Bim-Mcl-1: 0.0; MCL1 BIM primary: 15.9; BCLXL inh: 5.1; GLD-1 RNA inh: 4.8; Mcl1 Bid PPI: -37.4

How did CCCSc1nc(C)nc2c1c(=O)n(C)c(=O)n2C do in these assays?
Mcl1-Noxa inh: -4.2; Bim-Mcl-1: -1.0; Mcl1 Bid PPI: 88.0*

How did O=C(CCC(=O)N1CCOc2ccccc21)Nc1cc(F)ccc1F do in these assays?
MCL1 BIM primary: 2.1; BCLXL inh: 1.9; GLD-1 RNA inh: 3.7

How did COc1cccc(/C=c2\s/c(=C\C(=O)C(C)(C)C)[nH]c2=O)c1 do in these assays?
Mcl1-Noxa inh: 29.7; Bim-Mcl-1: 0.0; MCL1 BIM primary: -2.3; BCLXL inh: -1.1; GLD-1 RNA inh: -3.9; Mcl1 Bid PPI: -8.1

Results for CC(=O)NNC(=O)c1sc(=S)n2c1[nH]c(=O)c1sccc12 ?
Mcl1-Noxa inh: 67.7*; Bim-Mcl-1: -7.0; MCL1 BIM primary: 25.8; BCLXL inh: 9.0; GLD-1 RNA inh: 2.7; Mcl1 Bid PPI: -19.7

What do the screens show for `CN(C)c1ccc(/C=N/NC(=O)c2cccc(C(=O)N/N=C/c3ccc(N(C)C)cc3)n2)cc1`?
Mcl1-Noxa inh: 82.2*; Bim-Mcl-1: 5.0; MCL1 BIM primary: 3.9; BCLXL inh: -0.6; GLD-1 RNA inh: 5.5; Mcl1 Bid PPI: 45.3

What do the screens show for `CN(C)S(=O)(=O)c1ccc(NC(=O)CN2C(=O)NC3(CCCC3)C2=O)cc1`?
MCL1 BIM primary: -7.2; BCLXL inh: 1.9; GLD-1 RNA inh: 6.4

Results for CCOc1cc(/C=C(\C#N)C(=O)Nc2ccccn2)ccc1O ?
MCL1 BIM primary: -6.6; BCLXL inh: -1.7; GLD-1 RNA inh: -13.6

What do the screens show for `O=C(Cc1cccs1)N/N=C/c1ccco1`?
Mcl1-Noxa inh: 10.7; Bim-Mcl-1: -5.0; MCL1 BIM primary: -2.4; BCLXL inh: -0.7; GLD-1 RNA inh: 6.4; Mcl1 Bid PPI: -13.3

Results for CCOC(=O)c1ccc(N/N=C/c2cc(Br)cc([N+](=O)[O-])c2O)cc1 ?
Mcl1-Noxa inh: 60.7*; Bim-Mcl-1: 1.0; MCL1 BIM primary: 3.2; BCLXL inh: 2.7; GLD-1 RNA inh: -2.6; Mcl1 Bid PPI: -6.5
